# Measured values from publication PMC7862700, “An all-to-all approach to the identification of sequence-specific readers for epigenetic DNA modifications on cytosine”.
# Tests used:
# Assay in all cases: DAPPL (digital affinity profiling via proximity ligation, sequencing); 10 mM Tris-HCl pH 7.5, 50 mM NaCl, 1 mM DTT, 4% glycerol, room temperature, 30 min; GST-TFs on glutathione beads, 16-mer random dsDNA library, 0.1% formaldehyde crosslink after washing; high values mean tight binding
# FEV = molecular target: T1, FEV (Homo sapiens, UniProt Q99581 1-238); details: protein: recombinant; tags: N-terminal GST; dsDNA, one strand shown
# T1 sequence: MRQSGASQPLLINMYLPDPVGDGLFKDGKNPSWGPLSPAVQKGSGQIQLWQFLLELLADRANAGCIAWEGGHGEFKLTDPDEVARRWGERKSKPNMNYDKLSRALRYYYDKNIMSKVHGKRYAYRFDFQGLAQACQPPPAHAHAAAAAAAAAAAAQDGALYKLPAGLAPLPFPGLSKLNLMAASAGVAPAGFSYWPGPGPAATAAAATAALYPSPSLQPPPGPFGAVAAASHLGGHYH
# Outline: (§1)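 A tag-only sample was pooled with DNA-barcoded human transcription factors that had been expressed in yeast as GST fusions and captured on glutathione beads. The pools were incubated for 30 min at room temperature with 200 nmole of a random double-stranded 16-mer DNA library in Tris/NaCl/DTT/glycerol buffer, then washed, crosslinked with 0.1% formaldehyde, proximity-ligated (BsaI/T4 ligase, 1 h, 37 °C), PCR-amplified and sequenced on an Illumina NextSeq500. Binding signal is each hexamer's read frequency for a factor divided by its frequency for the tag-only sample.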
# ETV5 = ETV5 (Homo sapiens, UniProt P41161 1-510); details: protein: recombinant; tags: N-terminal GST; dsDNA, one strand shown
# ETV5, sequence (P41161 whole entry): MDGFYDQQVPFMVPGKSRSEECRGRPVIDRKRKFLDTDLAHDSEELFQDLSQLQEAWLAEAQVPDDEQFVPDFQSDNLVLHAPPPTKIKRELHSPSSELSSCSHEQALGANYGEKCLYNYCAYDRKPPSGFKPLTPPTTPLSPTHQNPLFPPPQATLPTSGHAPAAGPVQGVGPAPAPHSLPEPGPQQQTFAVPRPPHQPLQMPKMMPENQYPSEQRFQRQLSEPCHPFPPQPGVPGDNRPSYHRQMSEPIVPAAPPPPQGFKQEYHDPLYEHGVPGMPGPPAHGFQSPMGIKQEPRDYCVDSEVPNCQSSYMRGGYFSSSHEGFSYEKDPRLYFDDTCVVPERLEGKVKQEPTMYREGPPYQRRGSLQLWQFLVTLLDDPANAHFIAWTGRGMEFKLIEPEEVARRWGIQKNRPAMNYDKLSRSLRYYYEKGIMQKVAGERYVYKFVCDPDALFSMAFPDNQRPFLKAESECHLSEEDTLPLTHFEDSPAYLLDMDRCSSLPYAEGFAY
# Outline: as §1
# HSF1 = HSF1 (Homo sapiens, UniProt Q00613 1-529); details: protein: recombinant; tags: N-terminal GST; chain copies: 3; dsDNA, one strand shown
# HSF1, sequence (Q00613 whole entry): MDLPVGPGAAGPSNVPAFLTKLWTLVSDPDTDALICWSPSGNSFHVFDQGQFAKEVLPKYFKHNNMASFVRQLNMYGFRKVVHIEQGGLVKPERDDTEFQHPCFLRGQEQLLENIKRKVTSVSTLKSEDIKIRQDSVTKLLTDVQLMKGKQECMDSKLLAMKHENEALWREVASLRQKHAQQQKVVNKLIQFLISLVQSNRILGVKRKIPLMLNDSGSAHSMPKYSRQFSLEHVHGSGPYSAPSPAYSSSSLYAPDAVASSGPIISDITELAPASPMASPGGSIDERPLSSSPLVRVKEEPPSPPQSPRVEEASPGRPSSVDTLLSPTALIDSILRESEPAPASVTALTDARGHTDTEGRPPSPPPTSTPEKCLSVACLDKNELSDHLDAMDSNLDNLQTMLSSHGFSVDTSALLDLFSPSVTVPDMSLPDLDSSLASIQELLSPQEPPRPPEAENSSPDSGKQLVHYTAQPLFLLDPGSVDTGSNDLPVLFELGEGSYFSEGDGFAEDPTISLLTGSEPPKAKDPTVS
# Outline: as §1
# SPIC = molecular target: T2, SPIC (Homo sapiens, UniProt Q8N5J4 1-248); details: protein: recombinant; tags: N-terminal GST; dsDNA, one strand shown
# T2 sequence: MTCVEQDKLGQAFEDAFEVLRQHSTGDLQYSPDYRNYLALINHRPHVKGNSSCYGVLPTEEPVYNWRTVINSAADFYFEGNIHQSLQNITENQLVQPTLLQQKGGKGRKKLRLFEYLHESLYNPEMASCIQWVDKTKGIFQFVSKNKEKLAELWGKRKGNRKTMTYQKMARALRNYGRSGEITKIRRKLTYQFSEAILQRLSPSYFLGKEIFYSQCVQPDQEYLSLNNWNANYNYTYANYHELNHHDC
# Outline: as §1
# ELF4 = ELF4 (Homo sapiens, UniProt Q99607 1-663); details: protein: recombinant; tags: N-terminal GST; dsDNA, one strand shown
# ELF4, sequence (Q99607 whole entry): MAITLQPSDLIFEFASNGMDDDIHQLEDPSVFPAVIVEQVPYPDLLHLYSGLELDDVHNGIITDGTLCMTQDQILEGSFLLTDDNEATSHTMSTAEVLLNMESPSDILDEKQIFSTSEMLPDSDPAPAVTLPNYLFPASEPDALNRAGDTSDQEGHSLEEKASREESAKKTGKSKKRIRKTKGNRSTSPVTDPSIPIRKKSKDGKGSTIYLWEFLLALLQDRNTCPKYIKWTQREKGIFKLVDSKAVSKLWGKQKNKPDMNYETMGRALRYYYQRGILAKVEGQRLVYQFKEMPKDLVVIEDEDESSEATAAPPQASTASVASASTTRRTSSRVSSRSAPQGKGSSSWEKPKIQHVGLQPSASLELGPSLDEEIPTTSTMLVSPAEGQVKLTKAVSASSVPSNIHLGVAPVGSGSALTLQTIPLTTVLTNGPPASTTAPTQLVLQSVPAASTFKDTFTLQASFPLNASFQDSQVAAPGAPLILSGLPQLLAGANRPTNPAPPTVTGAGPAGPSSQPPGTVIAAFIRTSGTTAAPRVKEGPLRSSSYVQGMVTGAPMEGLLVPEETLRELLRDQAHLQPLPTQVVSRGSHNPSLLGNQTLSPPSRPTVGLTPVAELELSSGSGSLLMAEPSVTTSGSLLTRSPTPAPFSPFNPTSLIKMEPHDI
# Outline: as §1
# ELK4 = molecular target: T3, ELK4 (Homo sapiens, UniProt P28324-2 1-405); details: protein: recombinant; tags: N-terminal GST; dsDNA, one strand shown
# T3 sequence: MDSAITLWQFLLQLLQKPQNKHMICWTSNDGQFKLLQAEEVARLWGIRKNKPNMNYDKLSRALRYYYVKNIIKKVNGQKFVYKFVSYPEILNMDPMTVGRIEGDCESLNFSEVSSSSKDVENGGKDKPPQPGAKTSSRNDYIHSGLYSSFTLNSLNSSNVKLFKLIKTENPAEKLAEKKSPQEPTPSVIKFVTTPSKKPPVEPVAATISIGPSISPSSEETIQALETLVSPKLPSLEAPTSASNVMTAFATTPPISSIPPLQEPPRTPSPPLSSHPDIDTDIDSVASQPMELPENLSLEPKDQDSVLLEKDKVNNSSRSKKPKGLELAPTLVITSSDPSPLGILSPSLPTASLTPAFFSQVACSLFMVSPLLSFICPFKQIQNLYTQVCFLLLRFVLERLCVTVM
# Outline: as §1
# ETV2 = molecular target: T4, ETV2 (Homo sapiens, UniProt O00321 1-342); details: protein: recombinant; tags: N-terminal GST; dsDNA, one strand shown
# T4 sequence: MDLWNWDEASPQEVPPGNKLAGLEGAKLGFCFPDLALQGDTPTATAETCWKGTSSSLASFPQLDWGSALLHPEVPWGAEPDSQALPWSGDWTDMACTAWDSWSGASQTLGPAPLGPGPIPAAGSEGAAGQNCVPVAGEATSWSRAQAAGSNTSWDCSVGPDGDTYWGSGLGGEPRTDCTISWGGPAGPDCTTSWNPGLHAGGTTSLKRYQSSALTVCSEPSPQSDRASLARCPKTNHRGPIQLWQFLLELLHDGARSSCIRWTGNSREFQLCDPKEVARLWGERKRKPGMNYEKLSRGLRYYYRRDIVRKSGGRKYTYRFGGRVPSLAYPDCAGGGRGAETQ
# Outline: as §1
# ELF3 = molecular target: T5, ELF3 (Homo sapiens, UniProt P78545 1-371); details: protein: recombinant; tags: N-terminal GST; dsDNA, one strand shown
# T5 sequence: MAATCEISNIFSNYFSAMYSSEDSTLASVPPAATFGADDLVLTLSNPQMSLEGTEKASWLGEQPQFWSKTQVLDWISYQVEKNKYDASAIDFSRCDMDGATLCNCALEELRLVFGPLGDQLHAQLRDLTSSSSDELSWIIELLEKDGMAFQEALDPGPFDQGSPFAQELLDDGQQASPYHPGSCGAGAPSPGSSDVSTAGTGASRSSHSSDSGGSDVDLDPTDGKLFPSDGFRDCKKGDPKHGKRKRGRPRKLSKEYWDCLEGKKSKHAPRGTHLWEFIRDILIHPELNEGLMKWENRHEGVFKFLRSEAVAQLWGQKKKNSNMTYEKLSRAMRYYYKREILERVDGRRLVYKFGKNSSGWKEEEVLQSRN
# Outline: as §1
# CRX = CRX (Homo sapiens, UniProt O43186 1-299); details: protein: recombinant; tags: N-terminal GST; dsDNA, one strand shown
# CRX, sequence (O43186 whole entry): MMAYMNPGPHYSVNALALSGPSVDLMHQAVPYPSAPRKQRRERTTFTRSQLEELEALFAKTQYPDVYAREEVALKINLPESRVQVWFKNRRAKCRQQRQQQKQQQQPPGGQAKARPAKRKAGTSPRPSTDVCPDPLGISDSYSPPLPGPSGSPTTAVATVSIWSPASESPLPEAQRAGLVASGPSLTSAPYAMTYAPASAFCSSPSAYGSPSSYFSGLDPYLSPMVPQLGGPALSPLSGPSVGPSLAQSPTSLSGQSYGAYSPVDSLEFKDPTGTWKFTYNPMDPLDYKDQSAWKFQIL
# Outline: as §1
# ETV1 = ETV1 (Homo sapiens, UniProt P50549 1-477); details: protein: recombinant; tags: N-terminal GST; dsDNA, one strand shown
# ETV1, sequence (P50549 whole entry): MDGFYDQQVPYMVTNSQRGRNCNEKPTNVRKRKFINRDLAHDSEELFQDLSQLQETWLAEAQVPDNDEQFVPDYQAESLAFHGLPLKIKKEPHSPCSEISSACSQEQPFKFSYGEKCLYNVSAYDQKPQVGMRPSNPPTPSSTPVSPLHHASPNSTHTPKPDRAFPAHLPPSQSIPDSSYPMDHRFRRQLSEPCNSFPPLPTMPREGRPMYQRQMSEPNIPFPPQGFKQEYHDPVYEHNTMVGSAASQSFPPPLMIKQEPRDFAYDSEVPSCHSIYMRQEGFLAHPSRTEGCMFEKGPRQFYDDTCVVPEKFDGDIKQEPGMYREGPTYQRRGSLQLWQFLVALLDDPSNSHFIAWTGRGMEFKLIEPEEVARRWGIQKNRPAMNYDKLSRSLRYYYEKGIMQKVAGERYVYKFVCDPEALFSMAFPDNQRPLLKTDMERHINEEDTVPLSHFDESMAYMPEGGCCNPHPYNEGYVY
# Outline: as §1
# ERF = molecular target: T6, ERF (Homo sapiens, UniProt P50548 1-548); details: protein: recombinant; tags: N-terminal GST; dsDNA, one strand shown
# T6 sequence: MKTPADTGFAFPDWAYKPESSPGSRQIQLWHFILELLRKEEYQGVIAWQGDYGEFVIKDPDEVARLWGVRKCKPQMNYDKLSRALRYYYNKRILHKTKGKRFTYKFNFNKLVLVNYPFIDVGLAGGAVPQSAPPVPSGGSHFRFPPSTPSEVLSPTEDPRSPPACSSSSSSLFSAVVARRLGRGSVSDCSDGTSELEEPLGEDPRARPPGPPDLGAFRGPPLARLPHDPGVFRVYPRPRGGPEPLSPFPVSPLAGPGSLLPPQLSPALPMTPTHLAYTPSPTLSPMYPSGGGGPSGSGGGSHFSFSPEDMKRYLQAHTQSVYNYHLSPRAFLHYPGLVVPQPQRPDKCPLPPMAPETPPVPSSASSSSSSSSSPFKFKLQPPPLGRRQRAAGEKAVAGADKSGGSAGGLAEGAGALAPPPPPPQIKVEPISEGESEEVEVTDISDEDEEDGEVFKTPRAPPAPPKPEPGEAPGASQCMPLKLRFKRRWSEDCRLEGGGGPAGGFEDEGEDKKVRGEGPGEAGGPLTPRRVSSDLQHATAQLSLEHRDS
# Outline: as §1
# ETV3L = molecular target: T7, ETV3L (Homo sapiens, UniProt Q6ZN32 1-361); details: protein: recombinant; tags: N-terminal GST; dsDNA, one strand shown
# T7 sequence: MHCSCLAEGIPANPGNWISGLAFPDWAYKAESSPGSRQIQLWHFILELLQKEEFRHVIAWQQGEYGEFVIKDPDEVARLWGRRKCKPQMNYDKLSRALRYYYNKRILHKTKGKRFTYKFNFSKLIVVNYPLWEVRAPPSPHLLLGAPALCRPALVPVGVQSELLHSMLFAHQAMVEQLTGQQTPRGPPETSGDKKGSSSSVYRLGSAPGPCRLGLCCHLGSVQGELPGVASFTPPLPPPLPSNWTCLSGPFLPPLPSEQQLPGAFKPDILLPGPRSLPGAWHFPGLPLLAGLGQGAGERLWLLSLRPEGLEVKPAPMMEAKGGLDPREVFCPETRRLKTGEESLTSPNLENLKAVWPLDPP
# Outline: as §1
# ETS2 = molecular target: T8, ETS2 (Homo sapiens, UniProt P15036 1-469); details: protein: recombinant; tags: N-terminal GST; dsDNA, one strand shown
# T8 sequence: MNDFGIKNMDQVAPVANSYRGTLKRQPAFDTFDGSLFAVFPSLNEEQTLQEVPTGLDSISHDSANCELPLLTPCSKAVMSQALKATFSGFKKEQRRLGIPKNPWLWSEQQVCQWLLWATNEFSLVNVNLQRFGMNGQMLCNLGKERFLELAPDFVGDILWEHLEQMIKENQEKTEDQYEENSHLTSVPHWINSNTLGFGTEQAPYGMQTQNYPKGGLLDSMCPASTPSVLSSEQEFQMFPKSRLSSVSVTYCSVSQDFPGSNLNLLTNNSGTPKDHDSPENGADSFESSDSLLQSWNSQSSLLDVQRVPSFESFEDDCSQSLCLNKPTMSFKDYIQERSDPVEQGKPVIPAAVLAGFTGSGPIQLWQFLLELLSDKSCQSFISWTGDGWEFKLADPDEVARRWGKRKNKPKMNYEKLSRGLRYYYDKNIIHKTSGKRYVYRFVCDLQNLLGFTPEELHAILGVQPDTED
# Outline: as §1
# SPDEF = molecular target: T9, SPDEF (Homo sapiens, UniProt O95238 1-335); details: protein: recombinant; tags: N-terminal GST; dsDNA, one strand shown
# T9 sequence: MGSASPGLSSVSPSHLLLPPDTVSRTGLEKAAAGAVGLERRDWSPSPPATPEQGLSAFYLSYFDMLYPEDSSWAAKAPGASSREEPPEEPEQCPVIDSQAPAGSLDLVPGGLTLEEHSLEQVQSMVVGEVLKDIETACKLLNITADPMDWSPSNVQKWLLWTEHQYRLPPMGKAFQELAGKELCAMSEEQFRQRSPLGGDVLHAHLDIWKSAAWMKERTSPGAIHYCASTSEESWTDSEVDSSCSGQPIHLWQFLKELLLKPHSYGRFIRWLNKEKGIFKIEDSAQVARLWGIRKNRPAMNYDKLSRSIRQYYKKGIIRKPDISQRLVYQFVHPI
# Outline: as §1
# ETV7 = molecular target: T10, ETV7 (Homo sapiens, UniProt Q9Y603 1-341); details: protein: recombinant; tags: N-terminal GST; dsDNA, one strand shown
# T10 sequence: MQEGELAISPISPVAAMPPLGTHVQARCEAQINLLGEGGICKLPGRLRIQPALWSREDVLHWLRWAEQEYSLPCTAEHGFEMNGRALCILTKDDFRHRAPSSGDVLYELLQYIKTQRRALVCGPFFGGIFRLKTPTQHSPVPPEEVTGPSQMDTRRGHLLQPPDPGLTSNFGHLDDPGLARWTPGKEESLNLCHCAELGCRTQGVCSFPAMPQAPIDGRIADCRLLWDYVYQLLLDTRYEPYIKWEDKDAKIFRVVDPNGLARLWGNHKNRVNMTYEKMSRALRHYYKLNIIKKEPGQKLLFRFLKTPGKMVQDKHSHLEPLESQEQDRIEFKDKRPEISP
# Outline: as §1
# ELF5 = molecular target: T11, ELF5 (Homo sapiens, UniProt Q9UKW6-2 1-255); details: protein: recombinant; tags: N-terminal GST; dsDNA, one strand shown
# T11 sequence: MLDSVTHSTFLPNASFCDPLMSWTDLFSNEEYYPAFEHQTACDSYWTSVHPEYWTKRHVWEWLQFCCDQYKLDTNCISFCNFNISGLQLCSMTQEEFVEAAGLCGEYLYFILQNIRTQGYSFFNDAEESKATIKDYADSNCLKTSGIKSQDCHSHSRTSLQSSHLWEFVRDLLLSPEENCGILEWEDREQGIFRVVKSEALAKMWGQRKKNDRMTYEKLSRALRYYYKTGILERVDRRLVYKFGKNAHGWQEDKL
# Outline: as §1
# ETV3 = molecular target: T12, ETV3 (Homo sapiens, UniProt P41162-2 1-143); details: protein: recombinant; tags: N-terminal GST; dsDNA, one strand shown
# T12 sequence: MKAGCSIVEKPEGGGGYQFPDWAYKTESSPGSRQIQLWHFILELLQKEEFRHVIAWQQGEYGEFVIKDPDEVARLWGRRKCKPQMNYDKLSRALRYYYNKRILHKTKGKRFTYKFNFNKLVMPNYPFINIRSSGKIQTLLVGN
# Outline: as §1
# ETV6 = ETV6 (Homo sapiens, UniProt P41212 1-452); details: protein: recombinant; tags: N-terminal GST; dsDNA, one strand shown
# ETV6, sequence (P41212 whole entry): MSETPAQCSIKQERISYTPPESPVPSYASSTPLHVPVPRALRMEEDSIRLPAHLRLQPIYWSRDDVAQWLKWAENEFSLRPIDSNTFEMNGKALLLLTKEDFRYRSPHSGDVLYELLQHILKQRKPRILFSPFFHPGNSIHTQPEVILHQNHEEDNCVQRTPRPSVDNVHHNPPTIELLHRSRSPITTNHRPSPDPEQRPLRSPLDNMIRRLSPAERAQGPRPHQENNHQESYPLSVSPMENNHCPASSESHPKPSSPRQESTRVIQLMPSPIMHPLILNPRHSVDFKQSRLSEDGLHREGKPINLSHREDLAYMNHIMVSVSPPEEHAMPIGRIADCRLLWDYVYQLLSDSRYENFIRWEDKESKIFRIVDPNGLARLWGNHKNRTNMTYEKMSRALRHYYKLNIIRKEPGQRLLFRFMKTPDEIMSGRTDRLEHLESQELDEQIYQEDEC
# Outline: as §1
sequence,measurement,setting,value
TCCTGA,binding signal,FEV,"1.31 fold enrichment (6-mer frequency, TF over GST control)"
same,binding signal,ETV5,"1.53 fold enrichment (6-mer frequency, TF over GST control)"
same,binding signal,HSF1,"1.57 fold enrichment (6-mer frequency, TF over GST control)"
same,binding signal,SPIC,"1.32 fold enrichment (6-mer frequency, TF over GST control)"
same,binding signal,ELF4,"1.39 fold enrichment (6-mer frequency, TF over GST control)"
same,binding signal,ELK4,"1.29 fold enrichment (6-mer frequency, TF over GST control)"
same,binding signal,ETV2,"1.66 fold enrichment (6-mer frequency, TF over GST control)"
same,binding signal,ELF3,"1.39 fold enrichment (6-mer frequency, TF over GST control)"
same,binding signal,CRX,"1.25 fold enrichment (6-mer frequency, TF over GST control)"
same,binding signal,ETV1,"1.49 fold enrichment (6-mer frequency, TF over GST control)"
same,binding signal,ERF,"1.26 fold enrichment (6-mer frequency, TF over GST control)"
same,binding signal,ETV3L,"1.43 fold enrichment (6-mer frequency, TF over GST control)"
same,binding signal,ETS2,"1.59 fold enrichment (6-mer frequency, TF over GST control)"
same,binding signal,SPDEF,"1.69 fold enrichment (6-mer frequency, TF over GST control)"
same,binding signal,ETV7,"1.32 fold enrichment (6-mer frequency, TF over GST control)"
same,binding signal,ELF5,"1.92 fold enrichment (6-mer frequency, TF over GST control)"
same,binding signal,ETV3,"1.71 fold enrichment (6-mer frequency, TF over GST control)"
same,binding signal,ETV6,"1.51 fold enrichment (6-mer frequency, TF over GST control)"
